Among the data in PubChem BioAssay (NCI) are growth values, retold here.

Each structure is given as a SMILES string. About 83,000 compounds went through this panel and 20% of them were active in at least one assay; those are over-represented in the sample as a whole.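 Plates (96-well) were seeded with cells, treated with compound at one concentration, and incubated for 48 hours before percent growth was determined.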 A number with no mark means an inactive call. Calls of active or inactive are those of the source. Rule for the calls: active = growth percent below 10; inactive = the rest.

Some test systems named below: RPMI-8226 leukemia; OVCAR-8 ovarian; OVCAR-5 ovarian; OVCAR-4 ovarian; SK-OV-3 ovarian; IGROV1 ovarian; OVCAR-3 ovarian; NCI/ADR-RES ovarian; T-47D breast; BT-549 breast; MDA-MB-435 melanoma; SW-620 colon; MCF7 breast; HCT-116 colon; HCC-2998 colon; KM12 colon; HS 578T breast.
Holding throughout (test): NCI-60 one-dose screen, 48 h (100 = growth as untreated, 0 = no growth, -100 = all killed)
What all share (details): 10 µM unless noted

With `CCCCCCCCCCCCNc1ncnc2[nH]ncc12`, the growth with RPMI-8226 leukemia was 63%; in the assay with OVCAR-8 ovarian, 77.3%; in the assay on OVCAR-5 ovarian it was 90.6%; with OVCAR-4 ovarian, 77.8%; with SK-OV-3 ovarian, 105%; with IGROV1 ovarian, 92.8%. For the same compound, the growth in the assay on OVCAR-3 ovarian was 79.5%; with NCI/ADR-RES ovarian it was 83.8%; in the assay on T-47D breast, 62.8%; with BT-549 breast, 62.9%; in the assay on MDA-MB-435 melanoma, 71.7%; in the assay with SW-620 colon, 83.1%. Moreover, the growth with MCF7 breast is 59%; in the assay on HCT-116 colon, 53.3%; with HCC-2998 colon, 92.4%; in the assay on KM12 colon it was 79.2%.

In the case of `O=C1c2nsnc2C(=O)c2c(F)c(F)c(F)c(F)c21`, the growth was -1.71% (active) in the assay with RPMI-8226 leukemia; -38.6% (active) in the assay with OVCAR-8 ovarian; -73.8% (active) with OVCAR-5 ovarian; -99.5% (active) in the assay with OVCAR-4 ovarian; 32.4% in the assay with SK-OV-3 ovarian; -22.9% (active) in the assay on IGROV1 ovarian. Besides, the growth in the assay on OVCAR-3 ovarian was -90.1% (active); in the assay on NCI/ADR-RES ovarian, -17.1% (active); in the assay with T-47D breast, -38.9% (active); in the assay on BT-549 breast it was -96.7% (active); with MDA-MB-435 melanoma it was -67.9% (active); with SW-620 colon, -57.3% (active). Further, the growth in the assay with MCF7 breast is -45.1% (active); in the assay on HCT-116 colon, -93.1% (active); in the assay on HCC-2998 colon, -22.4% (active); with KM12 colon, -44% (active).

As for `O=c1cc(-c2cccnc2)oc2c1ccc1ccccc12`, the growth was 80.2% in the assay on RPMI-8226 leukemia; 87% in the assay on OVCAR-8 ovarian; 76.2% in the assay on OVCAR-5 ovarian; 89.3% in the assay on OVCAR-4 ovarian; 106% with SK-OV-3 ovarian; 84.8% in the assay on IGROV1 ovarian. For the same compound, the growth is 76.5% in the assay on OVCAR-3 ovarian; 75.3% in the assay on NCI/ADR-RES ovarian; 81.6% in the assay with T-47D breast; 81.1% in the assay on BT-549 breast; 67% in the assay with MDA-MB-435 melanoma; 81.5% in the assay on SW-620 colon. Also, the growth is 73.6% in the assay on MCF7 breast, 55.7% in the assay with HCT-116 colon, 89.2% in the assay with HCC-2998 colon and 95.8% with KM12 colon.

Regarding `Cn1cc(-c2nc(-c3c[nH]c4ncccc34)cs2)c2cccnc21`, the growth in the assay on RPMI-8226 leukemia was 67.1%; in the assay with OVCAR-8 ovarian, 82.9%; in the assay with OVCAR-5 ovarian, 83.6%; with OVCAR-4 ovarian, 70.4%; in the assay on SK-OV-3 ovarian, 62%; in the assay on IGROV1 ovarian it was 61.5%. Besides, the growth in the assay with OVCAR-3 ovarian is 82.6%; with NCI/ADR-RES ovarian it was 44.7%; in the assay with T-47D breast, 51.4%; with BT-549 breast, 64.7%; in the assay on MDA-MB-435 melanoma it was 5.79% (active); in the assay on SW-620 colon, 60.4%. The growth in the assay on MCF7 breast was 59%; with HCT-116 colon, 41.7%; in the assay with HCC-2998 colon it was 76.1%; with KM12 colon, 52.1%.

As for `O=C(CCc1nnc2sc(-c3ccc(Cl)cc3Cl)nn12)c1nc2ccccc2[nH]1`, the growth in the assay with RPMI-8226 leukemia is 2% (active); with OVCAR-8 ovarian, -30.9% (active); with OVCAR-5 ovarian it was -52.6% (active); in the assay with OVCAR-4 ovarian it was -54% (active); with SK-OV-3 ovarian it was -52.4% (active); with IGROV1 ovarian, 0.377% (active). The growth in the assay with OVCAR-3 ovarian is -80.6% (active); in the assay with NCI/ADR-RES ovarian it was -0.815% (active); with T-47D breast, -68.4% (active); with BT-549 breast, -28.2% (active); in the assay on MDA-MB-435 melanoma, -39.7% (active); in the assay with SW-620 colon it was -34.3% (active). Moreover, the growth with MCF7 breast is -40.7% (active); with HCT-116 colon it was -84.7% (active); with HCC-2998 colon, -90.3% (active); in the assay with KM12 colon it was -27% (active).

As for `NC(=O)c1ccccc1NC(=O)c1ccccc1Cl`, the growth in the assay with RPMI-8226 leukemia was 85%; in the assay on OVCAR-8 ovarian, 99.4%; with OVCAR-5 ovarian it was 108%; in the assay with OVCAR-4 ovarian, 98.3%; in the assay on SK-OV-3 ovarian, 107%; in the assay on IGROV1 ovarian it was 96%. Moreover, the growth was 109% with OVCAR-3 ovarian; 108% with HS 578T breast; 115% in the assay with NCI/ADR-RES ovarian; 96.4% with T-47D breast; 105% in the assay with MDA-MB-435 melanoma; 108% with SW-620 colon. Moreover, the growth in the assay on MCF7 breast was 115%; in the assay with HCT-116 colon, 103%; with HCC-2998 colon, 116%; in the assay with KM12 colon, 105%.

`Clc1nc(Cl)c2ncn(-c3ccccc3)c2n1`: the growth is 108% in the assay on RPMI-8226 leukemia; 51.4% in the assay on OVCAR-8 ovarian; 102% with OVCAR-5 ovarian; 68.9% in the assay on OVCAR-4 ovarian; 88.4% with SK-OV-3 ovarian; -48.8% (active) with IGROV1 ovarian. Further, the growth in the assay with OVCAR-3 ovarian was 54.9%; with NCI/ADR-RES ovarian, 92.6%; in the assay on T-47D breast, 50.6%; in the assay with BT-549 breast it was 86.2%; with MDA-MB-435 melanoma it was 64.5%; with SW-620 colon, 36.5%. Moreover, the growth is 54.8% in the assay with MCF7 breast, 32.1% with HCT-116 colon, 100% in the assay with HCC-2998 colon and 79.5% in the assay on KM12 colon.

Turning to `Cn1cc(-c2csc(-c3cn(C)c4ncccc34)n2)c2cccnc21`, the growth in the assay on RPMI-8226 leukemia is 87.5%; in the assay with OVCAR-8 ovarian, 93.7%; with OVCAR-5 ovarian it was 90.2%; in the assay with OVCAR-4 ovarian, 100%; with SK-OV-3 ovarian it was 123%; with IGROV1 ovarian it was 111%. In addition, the growth with OVCAR-3 ovarian was 112%; in the assay with NCI/ADR-RES ovarian, 91.1%; with T-47D breast, 101%; in the assay on BT-549 breast, 93.6%; with MDA-MB-435 melanoma, 75.8%; with SW-620 colon, 92.4%. Besides, the growth is 91.6% in the assay on MCF7 breast, 95% in the assay on HCT-116 colon, 99.2% with HCC-2998 colon and 96.4% in the assay on KM12 colon.

Regarding `COc1cc2cn3c4ccc(O)cc4nc(N)c3c2cc1OC`, the growth in the assay on RPMI-8226 leukemia is 19.9%; with OVCAR-8 ovarian, 29.6%; in the assay with OVCAR-5 ovarian, 45.3%; in the assay with OVCAR-4 ovarian, 38.7%; in the assay on SK-OV-3 ovarian it was 27.2%; with IGROV1 ovarian, 33.9%. Also, the growth in the assay on OVCAR-3 ovarian was 1.25% (active); with NCI/ADR-RES ovarian, 42.4%; in the assay with T-47D breast, 12.5%; in the assay on BT-549 breast, 20.6%; in the assay on MDA-MB-435 melanoma, 12.4%; in the assay on SW-620 colon, 26.1%. Further, the growth in the assay with MCF7 breast is 6.3% (active); in the assay on HCT-116 colon, -50.7% (active); in the assay on HCC-2998 colon it was 27.2%; in the assay with KM12 colon, 37.9%.

On to `O=C(CCc1nnc2sc(Cc3ccccc3Cl)nn12)c1nc2ccccc2[nH]1`, for which the growth in the assay on RPMI-8226 leukemia was 94.7%; in the assay on OVCAR-8 ovarian, 93.7%; in the assay with OVCAR-5 ovarian, 105%; with OVCAR-4 ovarian, 94%; with SK-OV-3 ovarian, 99.7%; in the assay with IGROV1 ovarian, 90.9%. For the same compound, the growth in the assay with OVCAR-3 ovarian was 82.5%; in the assay on NCI/ADR-RES ovarian, 95.9%; in the assay with T-47D breast, 78.5%; in the assay with BT-549 breast it was 96.7%; in the assay on MDA-MB-435 melanoma, 101%; in the assay with SW-620 colon, 98.8%. The growth with MCF7 breast is 71.6%; in the assay with HCT-116 colon it was 85.1%; in the assay on HCC-2998 colon, 102%; in the assay on KM12 colon it was 95.8%.
